Experimental data from PubChem BioAssay (NCI).
This is part of a sample that, as a whole, favours compounds with a hit. Of some 79,000 tested, about 15% had one in any assay. A number with no mark means an inactive call. Calls of active or inactive are those of the source. Cut-off read from the data, not from the text of the source: active = growth inhibition above about 70%; inactive = the rest.

Assay: NCI Yeast Anticancer Drug Screen. Data for the bub3 strain (AID 167)
Details: S. cerevisiae bub3 mutant strain, at 50.0 µM, stronger effect = higher value
Summary of the method: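 Screening used yeast with an engineered genetic alteration affecting cell cycle control. Compound-exposed cultures were compared with vehicle cultures, and reduced growth was taken as inhibition.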

Point of comparison: `CCc1cccc(NC(=O)c2cc(/C=C/c3ccccc3)[nH]c(=S)n2)c1`, growth inhibition -6.85%. Against it:
- Nc1cc2[nH]c(=O)c3cc([N+](=O)[O-])ccc3c2cc1Cl — lower, -11.6%
- Cc1cccc(NC(=O)CC(=O)N2N=C(N3c4ccccc4Sc4ccccc43)CC2c2ccccc2)c1 (stereo not given) — higher, -5.35%
- N[C@@H](CO)[C@@H](O)c1ccc([N+](=O)[O-])cc1 — higher, 1.5%
- CCCCCCCCCCCCCCCCC(C)=O — higher, 21.9%
- COc1cc(C2C(Cl)C(=O)N2n2cnc3ccccc3c2=O)ccc1O (stereo not given) — lower, -10.2%
- NNC(=O)N/N=C1\C(=O)N(c2ccc(Cl)c(Cl)c2)C(=O)C(=O)C1c1nc2ccccc2s1 (stereo not given) — higher, 0%
- CCCNC(=O)OCC#CCOC(=O)NCCC — higher, 12.5%
- O=C(CC(=O)c1ccc(-c2ccc(C(=O)CC(=O)c3ccccc3)cc2)cc1)c1ccccc1 — higher, -1.8%
- Cc1ccc(C)c(NC(=O)C(=O)C2C(=O)N(c3ccccc3)N=C2N)c1 (stereo not given) — lower, -26.4%
- CSc1ccccc1N.[Cl][Cu][Cl] — higher, 28.1%
- O=C1NC(=O)C2(CCC(O)C2)c2cc[n+]([O-])cc21 (stereo not given) — lower, -25.6%
- COC(=O)C(=O)c1c(C(=O)OC)nc2nnc(N)n2c1C1CC1 — higher, -5.35%
- CCOC(=O)C(=[N+]=[N-])C(=O)c1cc2ccccc2oc1=O — lower, -13.7%
- CSc1c(C#N)c2c(Cl)ncnc2n1C(C)=O — lower, -7.5%
- COC(=O)C(O)C(O)C(O)C(O)C(O)CO (stereo not given) — lower, -8.6%
- C[C@@]1(NC(=O)Cc2ccccc2)C(=O)N2CCS[C@@]21c1ccccc1 — higher, 12.8%
- N#CC1(C#N)CC1c1ccccc1 (stereo not given) — higher, -2.9%
- CCCCS(=O)(=O)N1CCCC1 — higher, -5%
- CCN(CC)CCNc1nc(N)c(C#N)c(C#N)c1C#N — lower, -8.3%
- CC(C)NC(=O)CCC(=O)O — higher, 12.1%
- O=C1C(=Cc2ccc([N+](=O)[O-])cc2)C(=O)c2ccccc21 — higher, 0.15%
- O=C1C2Nc3ccccc3N=C2OC1c1cccc([N+](=O)[O-])c1 (stereo not given) — higher, 20.6%
- N#Cc1sc2c(c1OC(=O)c1ccc(C(F)(F)F)cc1)c(=O)n(-c1ccccc1)c(=S)n2-c1ccccc1 — higher, -6.2%
- O=[N+]([O-])c1ccc(C2=NOC3COC4C=CC=CC4OCC23)cc1 (stereo not given) — higher, 5.95%
- CCCCCCCCCCCCCC(=O)OCC(CCS(=O)(=O)O[C@H]1CC[C@@]2(C)C(=CC[C@@H]3C2CC[C@]2(C)C(=O)CCC32)C1)OC(=O)CCCCCCCCCCCCC (stereo not given in full) — lower, -22.2%
- O=C(/C(=C\c1ccccc1)c1ccccc1)c1ccccc1 — higher, 28.2%
- CCc1nc(Nc2cccc(Cl)c2)c2cnn(-c3ccccc3)c2n1 — higher, 14.7%
- C=CCNC(=S)N/C=C(\C#N)c1nc2ccccc2s1 — higher, -4.35%
- CC(=O)Oc1ccc2ccccc2c1CS(=O)(=O)O — higher, 3.35%
- O=S(=O)(Nc1cc(C(F)(F)F)ccc1Cl)c1ccc(F)cc1 — lower, -32.6%
- NC(=O)CNC(=O)[C@@H]1C[C@@H](OCCC(=O)O)CN1C(=O)OCc1ccccc1 — higher, 14.5%
- O=C(O)CCC(=O)Nc1cc([N+](=O)[O-])ccc1OCc1ccccc1 — higher, -0.95%
- CC1=NN(c2ccccc2)C(N)C1 (stereo not given) — higher, 25.4%
- CN(Cc1ccc(Cl)cc1)C(=O)Nc1ccccc1Cl — higher, 40.2%
- O=C(c1ccc(Cl)cc1Cl)N1CCCCC1 — higher, 4.9%
- c1ccc(CN[C@]23C4C5CC6C7C5C2C7[C@@](NCc2ccccc2)(C64)N3Cc2ccccc2)cc1 (stereo not given in full) — higher, -0.85%
- CN(C)c1ncnc2nc[nH]c12 — higher, -2.6%

In the case of `BrC1=C(c2ccccc2)C2CCCCC2C1(Br)c1ccccc1` (stereo not given), the growth inhibition is reported as 96.8% (active).
In the case of `C=CCNC(=S)N(Cc1ccccc1)Cc1ccccc1`, the growth inhibition is reported as 88.7% (active).

Assay: NCI Yeast Anticancer Drug Screen. Data for the mlh1 rad18 strain (AID 175)
Details: S. cerevisiae mlh1 rad18 strain growth inhibition; at 50.0 µM; stronger effect = higher value
Summary of the method: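 Compound-treated yeast growth, normalised to vehicle controls. Strain bears defined DNA repair mutations.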

Point of comparison: `O=C1C2Nc3ccccc3N=C2OC1c1cccc([N+](=O)[O-])c1` (stereo not given), growth inhibition 24.2%. Against it:
- Nc1cc2[nH]c(=O)c3cc([N+](=O)[O-])ccc3c2cc1Cl — higher, 32.2%
- Cc1cccc(NC(=O)CC(=O)N2N=C(N3c4ccccc4Sc4ccccc43)CC2c2ccccc2)c1 (stereo not given) — lower, -41.8%
- N[C@@H](CO)[C@@H](O)c1ccc([N+](=O)[O-])cc1 — lower, -4.6%
- CCCCCCCCCCCCCCCCC(C)=O — lower, -11.7%
- COc1cc(C2C(Cl)C(=O)N2n2cnc3ccccc3c2=O)ccc1O (stereo not given) — lower, -11.8%
- NNC(=O)N/N=C1\C(=O)N(c2ccc(Cl)c(Cl)c2)C(=O)C(=O)C1c1nc2ccccc2s1 (stereo not given) — higher, 26.4%
- CCCNC(=O)OCC#CCOC(=O)NCCC — lower, -6.1%
- O=C(CC(=O)c1ccc(-c2ccc(C(=O)CC(=O)c3ccccc3)cc2)cc1)c1ccccc1 — lower, -10.7%
- Cc1ccc(C)c(NC(=O)C(=O)C2C(=O)N(c3ccccc3)N=C2N)c1 (stereo not given) — lower, -14%
- CCc1cccc(NC(=O)c2cc(/C=C/c3ccccc3)[nH]c(=S)n2)c1 — lower, -12.1%
- CSc1ccccc1N.[Cl][Cu][Cl] — higher, 28.4%
- O=C1NC(=O)C2(CCC(O)C2)c2cc[n+]([O-])cc21 (stereo not given) — lower, -83.8%
- COC(=O)C(=O)c1c(C(=O)OC)nc2nnc(N)n2c1C1CC1 — lower, 4.25%
- CCOC(=O)C(=[N+]=[N-])C(=O)c1cc2ccccc2oc1=O — lower, 22.2%
- CSc1c(C#N)c2c(Cl)ncnc2n1C(C)=O — lower, 5.35%
- COC(=O)C(O)C(O)C(O)C(O)C(O)CO (stereo not given) — lower, -5.3%
- C[C@@]1(NC(=O)Cc2ccccc2)C(=O)N2CCS[C@@]21c1ccccc1 — lower, 1.95%
- N#CC1(C#N)CC1c1ccccc1 (stereo not given) — higher, 29.3%
- CCCCS(=O)(=O)N1CCCC1 — lower, -5.85%
- CCN(CC)CCNc1nc(N)c(C#N)c(C#N)c1C#N — lower, 1.45%
- CC(C)NC(=O)CCC(=O)O — lower, 0.5%
- N#Cc1sc2c(c1OC(=O)c1ccc(C(F)(F)F)cc1)c(=O)n(-c1ccccc1)c(=S)n2-c1ccccc1 — lower, 3.05%
- O=[N+]([O-])c1ccc(C2=NOC3COC4C=CC=CC4OCC23)cc1 (stereo not given) — lower, -7.5%
- CCCCCCCCCCCCCC(=O)OCC(CCS(=O)(=O)O[C@H]1CC[C@@]2(C)C(=CC[C@@H]3C2CC[C@]2(C)C(=O)CCC32)C1)OC(=O)CCCCCCCCCCCCC (stereo not given in full) — lower, -23.6%
- O=C(/C(=C\c1ccccc1)c1ccccc1)c1ccccc1 — lower, 21.4%
- CCc1nc(Nc2cccc(Cl)c2)c2cnn(-c3ccccc3)c2n1 — lower, -6.85%
- C=CCNC(=S)N/C=C(\C#N)c1nc2ccccc2s1 — higher, 31.3%
- CC(=O)Oc1ccc2ccccc2c1CS(=O)(=O)O — lower, 10.4%
- O=S(=O)(Nc1cc(C(F)(F)F)ccc1Cl)c1ccc(F)cc1 — lower, -8%
- NC(=O)CNC(=O)[C@@H]1C[C@@H](OCCC(=O)O)CN1C(=O)OCc1ccccc1 — lower, 4.95%
- O=C(O)CCC(=O)Nc1cc([N+](=O)[O-])ccc1OCc1ccccc1 — lower, 3.5%
- CC1=NN(c2ccccc2)C(N)C1 (stereo not given) — lower, 13.2%
- CN(Cc1ccc(Cl)cc1)C(=O)Nc1ccccc1Cl — lower, 9.95%
- O=C(c1ccc(Cl)cc1Cl)N1CCCCC1 — lower, 0.15%
- c1ccc(CN[C@]23C4C5CC6C7C5C2C7[C@@](NCc2ccccc2)(C64)N3Cc2ccccc2)cc1 (stereo not given in full) — lower, 5.25%
- CN(C)c1ncnc2nc[nH]c12 — lower, 16.3%

In the case of `BrC1=C(c2ccccc2)C2CCCCC2C1(Br)c1ccccc1` (stereo not given), the growth inhibition is reported as 98% (active).
For `C=CCNC(=S)N(Cc1ccccc1)Cc1ccccc1`, the growth inhibition was 86.5% (active).
In the case of `O=C1C(=Cc2ccc([N+](=O)[O-])cc2)C(=O)c2ccccc21`, the growth inhibition is reported as 85.5% (active).
